# Sampled rows, rich in hits. Any-hit rate of the full collection: about 21%.
# NS1 function inh – influenza NS1 inhibition | Potency, µM (highest dose often 46.1 µM), for inactives: at the top dose activity, positive = more growth | 270,000 tested, 0.4% active; calls by dose curve; further: potency means the concentration at half of the fitted maximal effect; actives are rising curves; nearly all actives have a fitted effect of over 50% in size
#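 Growth recovery, yeast-based: influenza A NS1 expressed in S. cerevisiae causes slow growth, and suppressors are detected by OD600. The parent strain without NS1 is used as positive control.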
# CHX counter – affects cycloheximide protein synthesis inhibition readout, counter-screen; max response, %; cell reporter, cycloheximide protein synthesis inhibition counterscreen; 300,000 tested, 12% active; in the data active means max response mostly above about 13%, no sharp cut-off; inactive means mostly below about 14%; further: read at 38.3 µM for the half of the compounds with a filed dose; 0% is about no effect
# Pf growth 96h – P. falciparum growth inhibition at 96 hours; P. falciparum luciferase reporter growth, 96 h; Potency, µM (titrated, usually from 28.7 µM), for the others: at the highest dose activity change, negative = inhibition, usual class: inhibitors; 320,000 tested, 6.9% active; AID 504834; further: potency means the concentration at half of the fitted maximal effect; on the % scale 0 is the no-effect control and ±100 the full control effect
#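 Erythrocytes infected with luciferase-expressing P. falciparum were dispensed at 2% hematocrit and 0.05% parasitemia (final), then incubated with compounds 96 hours at 37 C in 5% CO2. Luminescence after detection reagent addition reported growth.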
# SARS PLpro yeast – inhibitors of SARS-CoV papain-like protease in yeast; Potency, µM (series often up to 32.9 µM), for inactives: top-dose activity, positive = growth rescue, usual class: activators; S. cerevisiae expressing SARS-CoV PLpro, growth rescue; 330,000 tested, 0.19% active; calls by dose curve; further: potency means the concentration at half of the fitted maximal effect; 0% is about no effect; nearly all actives have a fitted effect of over 55% in size
# Shiga inhibitor – blocks Shiga toxin action in Vero cells; Vero cells, Shiga toxin protein synthesis inhibition reporter; inhibition, % at 38.7 µM; 290,000 tested, 9.2% active; in the data active means inhibition mostly above about 28%, no sharp cut-off; inactive means mostly below about 43%; further: 0% is about no effect
# Pf growth 48h – P. falciparum growth inhibition at 48 hours (one generation). P. falciparum luciferase growth in erythrocytes, 48 h. Potency, µM (titrated, usually from 28.7 µM), without a hit: top-dose activity change, negative = inhibition, actives largely listed as inhibitors. 310,000 tested, 5.9% active; further: potency means the concentration at half of the fitted maximal effect; on the % scale 0 is the no-effect control and ±100 the full control effect
#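 Here the parasites carry a stable luciferase gene and grow inside erythrocytes in Albumax-based RPMI medium with compound for one erythrocytic cycle. Activity is scored as loss of luminescent signal.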
# An asterisk follows results filed as active; i = inactive; ? = inconclusive; . = no result shown. Unless noted, the call rests on the fitted dose curve; in most records, active means well fitted inhibition curve with a large enough effect; inconclusive means small, poorly fitted or top-dose-only effect, or another doubt; inactive means no such curve, though single readings can be large or run the other way.
SMILES,NS1 function inh,CHX counter,Pf growth 96h,SARS PLpro yeast,Shiga inhibitor,Pf growth 48h
CCCCNc1nc2sc3c(c2c(=O)n1-c1cccc(Cl)c1)CCN(C)C3,-0.3%,-4.2,0.37µM*,-0.9%,-11.7,1.85µM*
CCCCCC(=O)Nc1cc(S(=O)(=O)N2CCOCC2)ccc1N1CCCCC1,.,.,?,-6.8%,.,?
CCc1nc(NCCCN2CCOCC2)c2oc3ccccc3c2n1,-4.3%,-0.4,5.86µM*,-1.8%,-8.9,?
CCOc1cc(C2CC(=O)NC3=C2C(=O)C(C(=O)OC)C(C)C3)cc(Cl)c1O (stereo unspecified),-4.4%,1.8,-42.8%,5.2%,-12.0,1.17µM*
O=C(Cn1cc(C(F)(F)F)ccc1=O)Nc1cc(S(=O)(=O)N2CCOCC2)ccc1Cl,8.0%,-1.2,16.2%,10.7%,-6.7,-1.2%
O=C(Nc1ccc(Cl)cc1)OCc1cncs1,-1.9%,60.1*,81.2%,4.2%,120.5*,41.5%
CCOC(=O)C1=C(COC(=O)c2ccc(Br)o2)NC(=O)NC1C (stereo unspecified),0.5%,6.3,6.7%,5.1%,5.0,-32.0%
COc1ccccc1C(=O)COC(=O)CNS(=O)(=O)c1ccc(C)c(C)c1,.,.,19.1%,-1.7%,.,10.9%
Cc1ccccc1NC(=O)N1CCN(c2ncccn2)CC1,.,-1.8,2.33µM*,-1.2%,-7.4,15.5%
COc1cccc(C(C(=O)NC(C)(C)C)N(CC(C)C)C(=O)CCC(=O)Nc2cc(C)on2)c1OC (stereo unspecified),3.2%,-0.9,22.7%,0.2%,-17.4,?
N/C(=N\OC(=O)c1ccc([N+](=O)[O-])cc1Cl)c1ccccn1,-19.0%,14.0*,?,-4.7%,32.4,117.2%
COc1ccc(C2CC(c3ccc(Br)cc3)=NN2C(=O)CN2CCCC2)cc1 (stereo unspecified),-0.4%,0.9,-20.3%,0.1%,9.0,?
CCC(=O)Nc1cc(-c2nn3c(C)nnc3s2)ccc1C,-18.1%,15.6,7.0%,1.1%,12.6,18.2%
Cc1cc(C)cc(OCC(=O)Nc2ccc(N3CCCCC3)cc2)c1,.,.,4.4%,-3.2%,.,-5.3%
COc1ccc(C(=O)Nc2nnc(S(=O)(=O)N3CCOCC3)s2)cc1,-4.8%,-8.2,22.5%,1.2%,-5.2,-10.8%
O=C(COC(=O)c1ccccc1NC(=O)c1ccco1)NC1CCCCC1,-4.4%,0.6,.,0.6%,11.0,23.5%
CC1CC(=O)C2=C(C1)Nc1ccccc1SC2c1ccc(F)cc1 (stereo unspecified),-1.0%,-4.9,4.15µM*,-16.8%,-6.2,11.7µM*
CC(C)N1CCc2c(sc(NC(=O)c3ccc([N+](=O)[O-])o3)c2C(N)=O)C1,-13.2%,27.7*,4.65µM*,0.8%,13.5,13.1µM*
CCC(C)[C@@H](CN)NCC1(c2ccccc2)CC1 (stereo partly specified),.,.,?,1.4%,.,?
CCOC(=O)c1c(CC(C)C)csc1N,.,-2.1,11.0%,0.5%,-3.9,-3.3%
Cc1ccc([N+](=O)[O-])c(OCC(O)CNC(C)(C)C)c1 (stereo unspecified),5.2%,1.1,?,0.2%,-5.6,?
Cc1ccc(-n2c(O)c(C=Nc3ccc(S(=O)(=O)N(C)C)cc3)c(=O)[nH]c2=O)cc1,6.8%,-3.1,2.08µM*,-8.9%,-3.9,.
COc1ccc(C(=O)CSc2nnc(NC(=O)C3CC(=O)N(c4ccccc4C)C3)s2)cc1 (stereo unspecified),9.2%,4.8,?,8.9%,19.6,-0.8%
O=C(CSc1nc2cc([N+](=O)[O-])ccc2n1-c1ccccc1)NCc1ccc2c(c1)OCO2,3.98µM*,-1.2,10.4µM*,10.8%,17.7,-21.9%
COC(=O)c1ccc(COC(=O)CNC(=O)c2ccc(-c3ccccc3)cc2)cc1,3.8%,68.4*,40.4%,-18.7%,45.5*,0.9%
SMILES,NS1 function inh,CHX counter,Pf growth 96h,SARS PLpro yeast,Shiga inhibitor,Pf growth 48h
COc1ccc(OC)c2sc(N3CCN(C(=O)c4ccc5ncsc5c4)CC3)nc12,.,.,?,4.6%,.,11.7µM*
C/C(=C\C=C\c1ccccc1)C(=O)c1c(C)cc(C)[nH]c1=O,.,5.3,5.8%,-1.5%,14.5,10.6%
O=[n+]1cc(-c2ccc(Cl)cc2)n([O-])c2c1CCCCC2,16.1%,6.0,33.8%,1.8%,-44.2,16.7%
COc1cccc(/C=C2\SC(=S)N(CCC(=O)N3CCCCC3CCO)C2=O)c1 (stereo unspecified),-6.0%,25.6,?,-10.3%,15.6,?
CC1=CC(C)(C)N(C(=O)C(C)N2C(=O)c3ccccc3C2=O)c2c(C)cc(C)cc21 (stereo unspecified),-23.2%,-3.2,.,-12.2%,-26.3,10.4µM*
COc1ccc(Cl)cc1S(=O)(=O)N(C)CC(=O)N1CCCC1,5.1%,-1.7,5.86µM*,12.7%,-7.2,5.2%
CN(C(=O)c1cc(COc2c(F)cccc2F)on1)C1CCOC1 (stereo unspecified),11.4%,30.0*,3.2%,2.0%,31.5,46.1%
Cn1c(Cc2ccccc2)nnc1SCc1cc(=O)n2ccsc2n1,.,6.8,1.3%,1.2%,19.4,-11.0%
N/C(=N\OC(=O)Cc1ccccc1[N+](=O)[O-])c1cccc(Br)c1,-9.1%,18.4*,27.3%,-3.7%,27.2,23.5%
CC1=C(C(=O)Nc2ccccc2)C(c2ccncc2)n2nnnc2N1 (stereo unspecified),3.8%,-5.8,0.928µM*,1.0%,-13.5,27.4%
O=C(Oc1ccc(-c2cnc3ccccc3n2)cc1)c1ccc(Br)o1,-10.4%,24.3,205.9%,8.8%,45.1,.
Cc1c(O)c(=O)ccn1Cc1ccccc1,?,-4.1,?,10µM*,-12.1,-20.9%
O=C(NCc1ccco1)c1ccc(-c2csnn2)cc1,2.3%,8.2,20.1%,0.3%,23.9,?
COCCCn1c(Cc2ccccc2)nnc1SCC(=O)N1CCCCC1,-2.9%,3.6,49.5%,1.8%,16.6,?
CC(=O)NC(c1ccccc1)c1cc([N+](=O)[O-])c2cccnc2c1O (stereo unspecified),.,-1.7,-25.5%,1.7%,16.1,?
COc1ccccc1NC(=O)/C(=C\c1cccnc1)NC(=O)c1ccc(C)cc1,-24.1%,-2.4,10.4µM*,-1.6%,-7.2,-8.4%
Nc1c2c(=O)oc(-c3ccccc3)cc2nn1-c1ccccc1,-28.8%,37.9*,147.7%,-7.2%,114.9*,79.4%
c1ccc2c(c1)-c1cccc3c1c-2cc1ccccc13,.,.,-4.8%,-0.1%,.,77.8%
Cc1ccccc1Cn1nnc(C(=O)Nc2cccc(C)c2C)c1N,-66.1%,30.0*,-14.0%,-31.4%,30.2,?
O=C(NC1CCN(C(=O)NC2CCCCC2)CC1)c1ccco1,-1.3%,-3.0,.,-0.2%,19.2,1.2%
CC(NC(=O)NC(=O)c1ccc(F)cc1)C1CC1 (stereo unspecified),.,.,.,-4.7%,.,.

# Screening data as filed in PubChem.
